The record followed here is PubChem BioAssay AID1508633 (National Center for Advancing Translational Sciences (NCATS), 2021).

Inconclusive results are not listed. A number with no mark means an inactive call. The source made the active and inactive calls. Calls come from the whole dose curve; as a rule, active = well fitted inhibition curve with a large enough effect; inconclusive = small, poorly fitted or top-dose-only effect; inactive = no such curve, though single readings can be large or run the other way. Where a SMILES comes first, the peptide text is derived from it. [ ]: non-standard residue; d: D form. The star is where a group is joined. Cbz = O=C(OCc1ccccc1)*; Nva = CCC[CH](N)C(=O)O

In the test the test system is zebrafish ABCB5 (Abcb5) multidrug transporter. Description: qHTS for characterization and localization of zebrafish homologs of the human ABCB1 multidrug transporter: ABCB5 transfected cells. Particulars: CellTiter-Glo luminescence viability, 72 h; series mostly up to 46.1 µM; activity, negative = inhibition: at the top concentration. The text has this:
The zebrafish has emerged as a potential model to study the blood-brain barrier (BBB) given its similarities with mammalian systems. However, little information has been available with regard to homologous ATP-binding cassette transporters expressed at the zebrafish BBB. Two transporters that are highly expressed at the human BBB are P-glycoprotein (P-gp, encoded by the ABCB1 gene) and ABCG2 (encoded by the ABCG2 gene). In this study, we focus on characterization of P-gp homologs in the zebrafish, which has two genes that are homologous to human ABCB1 - abcb4 and abcb5. We generated stably-transfected cell lines to determine their substrate specificities. […] Zebrafish abcb4 also colocalized with claudin 5 expression in brain endothelial cells.
A high-throughput screen was performed as previously described on empty vector transfected cells, P-gp-overexpressing MDR-19 cells and cells transfected with full-length zebrafish abcb4 (ZF Abcb4) or abcb5 (ZF Abcb5). Briefly, cells were plated into 1536-well plates at a density of 500 cells/well in 5 uL media. P-gp substrate compounds (approximately 90) selected from our previous study were then added at varying concentrations using a 1536-head pin tool (Kalypsis, San Diego, CA) and plates were incubated at 37C in 5% CO2 for 72 h. CellTiter-Glo reagent (Promega) was dispensed into the wells, incubated for 5 min and luminescence was read on a ViewLux instrument (Perkin-Elmer).
Cytotoxic compounds were defined as those that yielded a curve class of -1.1, -1.2, -2.1, -2.2, -2.3, or -2.4, a maximum response of >50% and an AC50 of < 10 uM. All compounds from screening analysis were tested in Vector (empty vector control), MDR-19 (P-gp overexpressing), zebrafish abcb4 (ZF Abcb4) and abcb5 (ZF Abcb5) expression cell lines.
1. Tobie D Lee, Olivia W Lee, Kyle R Brimacombe, Lu Chen, Rajarshi Guha, Sabrina Lusvarghi, Bethilehem G Tebase, Carleen Klumpp-Thomas, Robert W Robey, Suresh V Ambudkar, Min Shen, Michael M Gottesman, Matthew D Hall. A High-Throughput Screen of a Library of Therapeutics Identifies Cytotoxic Substrates of P-glycoprotein. Mol Pharmacol. 2019, Nov;96(5):629-640.
On to `COC[C@H](NC(=O)c1cnc(C)s1)C(=O)N[C@@H](COC)C(=O)N[C@@H](Cc1ccccc1)C(=O)[C@@]1(C)CO1`, for which the Potency is 0.166 µM (active). Same read-out and setting: under `CCCCc1nc2cc(C=CC(=O)NO)ccc2n1CCN(CC)CC` stands 7.43 µM (active); under `N=C(N)c1ccc(OCCCCCOc2ccc(C(=N)N)cc2)cc1`, 13.2 µM (active). `CCCC(C=O)NC(=O)C(CC(C)C)NC(=O)C(CC(C)C)NC(=O)OCc1ccccc1` (stereo not drawn) (Cbz-Leu-Leu-[Nva]-aldehyde; configuration not given here): the Potency is 1.87 µM (active).

As to `CC(NCc1ccc2c(c1)nc(NC(=O)c1ccc(-c3cn[nH]c3)s1)n2CC(C)(C)O)C(C)(C)C` (stereo not given), the Potency is 3.72 µM (active). Turning to `CCC(C)C(=O)OC1CC(O)C23C4OCC5(C(O)CC2C1(C)C(O)O4)C3C(=O)C(O)C1(C)C(O)(c2ccoc2)CC2OC251` (stereo not given), the “activity, negative = inhibition” value was 4.67% [at 15.2 µM]. On to `CC(C)C[C@H](NC(=O)[C@@H](NC(=O)c1cccc(-c2ccccc2)n1)[C@@H](C)O)B(O)O`, for which the Potency is 0.118 µM (active).

On to `CCc1cccc(CC)c1NC(=O)N1Cc2[nH]nc(NC(=O)c3ccc(N4CCN(C)CC4)cc3)c2C1`, for which the “activity, negative = inhibition” value is -1.82%.

For `COc1cc2ncn(-c3cc(OCc4ccccc4C(F)(F)F)c(C(N)=O)s3)c2cc1OC`, the Potency was 6.79 µM (active). `Cc1cc(Nc2cc(NC(=O)c3c(Cl)cccc3Cl)ccn2)nc(N)n1`: the Potency is 7.43 µM (active).

With `CC[C@@H]1C(=O)N(C)c2cnc(Nc3ccc(C(=O)NC4CCC(N5CCN(CC6CC6)CC5)CC4)cc3OC)nc2N1C(C)C` (stereo not given in full), the Potency is 1.32 µM (active). Still for that read-out and setting: to `CCn1nnc2c(N3CCOCC3)nc(-c3ccc(NC(=O)Nc4ccc(C(=O)N5CCN(C)CC5)cc4)cc3)nc21` belongs 1.87 µM (active); to `C#Cc1cccc(Nc2ncnc3cc(OC)c(OCCCCCCC(=O)NO)cc23)c1`, 8.33 µM (active). Same read-out and setting: under `CC[C@@]1([C@@H]2O[C@@H]([C@H]3O[C@@](O)(CO)[C@H](C)C[C@@H]3C)C[C@@H]2C)CC[C@H]([C@]2(C)CC[C@]3(C[C@H](O)[C@@H](C)[C@@H]([C@@H](C)[C@@H](OC)[C@H](C)C(=O)O)O3)O2)O1` stands 2.64 µM (active); under `COCCn1c2c([n+](Cc3cnccn3)c1C)C(=O)c1ccccc1C2=O`, 0.0935 µM (active).

With `CC[C@@H]1C(=O)N(C)c2cnc(Nc3ccc(C(=O)NC4CCN(C)CC4)cc3OC)nc2N1C1CCCC1`, the Potency was 1.32 µM (active). On to `NC(=O)Nc1cc(-c2ccc(CN3CCOCC3)c(F)c2)sc1C(=O)N[C@H]1CCCNC1`, for which the Potency is 1.48 µM (active). In the case of `CN(C)C1CCN(C(=O)c2ccc(NC(=O)Nc3ccc(-c4nc(N5CCOCC5)nc(N5CCOCC5)n4)cc3)cc2)CC1`, the Potency was 7.43 µM (active). With `Oc1ccc(-c2ccc(-c3cc(Nc4cccc(CNC5CC5)c4)n[nH]3)cc2)c(O)c1`, the Potency is 5.26 µM (active). Regarding `Cc1ccc(C(=O)N(CCCN)[C@@H](c2oc3cc(Cl)ccc3c(=O)c2Cc2ccccc2)C(C)C)cc1`, the Potency was 23.5 µM (active). On to `CN(C)C/C=C/C(=O)Nc1cccc(C(=O)Nc2ccc(Nc3nccc(-c4cccnc4)n3)cc2)c1`, for which the Potency was 14.8 µM (active). Consider `C#CCN(Cc1cc2c(=O)n(C)c(CN3CCN(C)CC3)nc2cc1Cl)c1ccc(C(=O)NCc2cccnc2)cc1`, for which the “activity, negative = inhibition” value was -17.2%. Regarding `Cc1[nH]c2ccccc2c1CCNCc1ccc(/C=C/C(=O)NO)cc1`, the Potency is 0.59 µM (active). The same measure, in the same setting: under `CC(=O)O[C@@H]1C[C@H](O)[C@@]23CO[C@@H](O)C1(C)[C@@H]2C[C@@H](O)[C@]1(C)[C@@H]3C(=O)[C@H](OC(C)=O)[C@@]2(C)[C@H](c3ccoc3)C[C@H]3O[C@]321` stands 1.05 µM (active); under `CC(C)C[C@H](NC(=O)[C@H](CCc1ccccc1)NC(=O)CN1CCOCC1)C(=O)N[C@@H](Cc1ccccc1)C(=O)N[C@@H](CC(C)C)C(=O)[C@@]1(C)CO1`, 0.166 µM (active). Take `CC1(C)CC(NC(=O)C(=O)Nc2ccc(Br)cc2)CC(C)(C)N1`: the “activity, negative = inhibition” value was -8.48%. On the same count and under the same terms, to `CCN(CCCO)CCCOc1ccc2c(Nc3cc(CC(=O)Nc4cccc(F)c4)[nH]n3)ncnc2c1` belongs -2.49%. As for `C/C=C1/NC(=O)C2CSSCCC=CC(CC(=O)NC(C(C)C)C(=O)N2)OC(=O)C(C(C)C)NC1=O` (stereo not given), the Potency was 2.09 µM (active). Still for that read-out and setting: under `CN(C)CCN(C)C(=O)c1ccc(NC(=O)Nc2ccc(-c3nc(N4CCOCC4)c4ccn(CC(F)(F)F)c4n3)cc2)cc1` stands 2.35 µM (active). As to `C=C1CO[C@@]2(O[C@H]3CC4C5CC=C6C[C@@H](O)C[C@@H](O[C@@H]7OC[C@H](O)[C@H](O[C@@H]8OC[C@@H](O)[C@H](O)[C@H]8O)[C@H]7O[C@@H]7O[C@@H](C)[C@H](OC(C)=O)[C@@H](OC(C)=O)[C@H]7OC(C)=O)[C@]6(C)C5CC[C@]4(C)[C@@H]3[C@@H]2C)[C@@H](O)[C@H]1OC1OC(C)C(O)C(O)C1O` (stereo not given in full), the activity, negative = inhibition was 3.83% [at 8.96 µM]. With `COc1cc2c(NC3CCN(C(C)C)CC3)nc(N3CCCN(C)CC3)nc2cc1OCCCN1CCCC1`, the “activity, negative = inhibition” value was -16.3%. `C[C@@H]1O[C@@H](O[C@H]2[C@@H](OC(=O)[C@]34CCC(C)(C)CC3C3=CCC5[C@@]6(C)C[C@H](O)[C@H](O[C@@H]7O[C@H](CO)[C@@H](O)[C@H](O)[C@H]7O[C@@H]7OC[C@@H](O)[C@H](O)[C@H]7O)[C@@](C)(C(=O)O)C6CC[C@@]5(C)[C@]3(C)CC4)OC[C@H](O)[C@@H]2O)[C@H](O)[C@H](O)[C@H]1O[C@@H]1OC[C@@H](O)[C@H](O)[C@H]1O` (stereo not given in full): the activity, negative = inhibition was -6.88% [at 8.96 µM].

With `Cc1ccc(-c2ncn(-c3ccc(Nc4nccc(-c5cccc(N6CCOCC6)c5)n4)cc3)n2)cn1`, the Potency was 5.9 µM (active). With `CCN(CC)Cc1ccc(C(=O)N(CCc2ccccc2OC)[C@@H]2CCNC2)cc1`, the “activity, negative = inhibition” value is 2.08%. On to `CCS(=O)(=O)c1cccc(-c2cc(C(=O)NC3CCN(C)CC3)c(C)c3[nH]c4ncc(C)cc4c23)c1`, for which the “activity, negative = inhibition” value was -11.8%. For the molecule `COc1cc(C(=O)NC2CCN(C)CC2)ccc1Nc1ncc2c(n1)N(C1CCCC1)CC(F)(F)C(=O)N2C`, the Potency is 1.18 µM (active). In the case of `Cc1ccc(C(=O)N(CCCN)C(c2nc3cc(Cl)ccc3c(=O)n2Cc2ccccc2)C(C)C)cc1` (stereo not given), the Potency is 23.5 µM (active).

For the molecule `NC(=O)Nc1cc(-c2cccc(F)c2)sc1C(=O)N[C@H]1CCCNC1`, the Potency is 0.662 µM (active). Take `CC(=O)OC1C(=O)C2(C)C(O)CC3OCC3(OC(C)=O)C2C(OC(=O)c2ccccc2)C2(O)CC(OC(=O)C(O)C(NC(=O)c3ccccc3)c3ccccc3)C(C)=C1C2(C)C` (stereo not given): the “activity, negative = inhibition” value was -31.9%. `C=CCNC1=C2CC(C)CC(OC)C(O)C(C)/C=C(\C)C(OC(N)=O)C(OC)/C=C/C=C(\C)C(=O)NC(=CC1=O)C2=O` (stereo not given): the Potency is 11.8 µM (active).
